Measured potencies and affinities stand elsewhere. Calls of active or inactive are those of the source. No rule for the calls is given here.

These results are taken from PubChem BioAssay AID1650 (Southern Research Specialized Biocontainment Screening …, 2009).

A short description of the experiment: host cell cytotoxicity of antiviral hits, dose response, cytotoxicity control for West Nile virus antiviral project, secondary assay (AID 1650). Conditions: Mammalian host cell viability, cytotoxicity counter-screen; series mostly up to 10 µM.
Regarding `CN1CCN(c2ccc(NC(=O)c3ccc(-c4cccc([N+](=O)[O-])c4)o3)cc2)CC1`, the call was inactive.

On to `O=[N+]([O-])c1nn(-c2ccccc2)n(O)c1=NC1CCN(Cc2ccccc2)CC1`, for which the outcome was inactive. Consider `Cc1cc(N2CCN(C)CC2)nc2ccc(NC(=S)N3CCN(c4ccccn4)CC3)cc12`, for which the molecule was classed as inactive. For `CC12CC3(C)CC(C)(C1)CC(C(=O)NCC(=O)O)(C2)C3`, the molecule was classed as inactive.

`C/C(=N\OC(=O)c1ccc(F)cc1)c1nccs1`: the result was inactive. Consider `O=C(c1ccc2c(=O)n(Cc3ccc4c(c3)OCO4)c(=O)[nH]c2c1)N1CCN(c2ccccc2)CC1`, for which the molecule was classed as inactive. For `CN1CCN(NC(=O)c2cc(-c3ccc(Cl)s3)nc3ccccc23)CC1`, the molecule was called inactive.

For `CCOC(=O)N1CCC(N2C(=O)c3ccccc3C2Nc2cc(C)cc(C)c2)CC1` (centres undefined), the result was inactive. To `CCCCOc1ccc(C(=O)N/N=C/c2ccc(OCCN3CCCCC3)c(OC)c2)cc1` belongs “inactive”; to `Brc1ccc2c(c1)CN1CCCC1=N2`, “inactive”; to `O=C1c2ccccc2C2=Nc3ccccc3SC(c3ccc(Cl)cc3)C12` (centres undefined), “inactive”. As to `O=C(CCN1C(=O)/C(=C/c2ccccc2F)SC1=S)NCCc1ccc(O)cc1`, the molecule was called inactive. To `COc1ccc2cc(Br)ccc2c1CC(=O)NC1CC(C)(C)NC(C)(C)C1` belongs “inactive”; to `COc1ccc(-c2nc(CN3CCC(C(=O)NC4CCN(Cc5ccccc5)CC4)CC3)c(C)o2)cc1OC`, “inactive”. For `COc1ccc(CN2[C@@H](CC(C)=O)c3ccc(/C=C/C(C)=O)cc3S2(=O)=O)cc1`, the outcome was inactive.

As to `O=C(Nc1cccnc1Cl)c1cc(-c2ccc(Cl)cc2)on1`, the result was inactive. To `Cc1cncn1CCc1nc2c3ccccc3nc(SCC(=O)Nc3cccc(Cl)c3)n2n1` belongs “inactive”; to `Cc1cc(F)ccc1N1CCC(N2CCN(C(C)C)C(CCO)C2)CC1` (centres undefined), “inactive”; to `C=CCNC(=O)c1ccc(-c2nc(-c3ccc(Cl)cc3Cl)cs2)cc1`, “inactive”. With `COc1cccc2sc3ccc(NCCC4CCCN4C)cc3c(=O)c12` (centres undefined), the molecule was classed as inactive. On to `Cc1cccc(CN2CCC(CNC(=O)Nc3ccc(F)c(Cl)c3)CC2)c1`, for which the molecule was classed as inactive. With `CCN(CC)CCC(c1cc(OC)c(OC)c(OC)c1)c1c(OC)cc(OC)c2c(-c3ccccc3)cc(=O)oc12` (centres undefined), the molecule was classed as inactive. Turning to `CN(CCCNC(=O)c1cc2c(Cl)nc3ccccc3c2s1)Cc1ccccc1`, the call was inactive. Regarding `CC(C)(C)c1ccc(-c2nnc(SCC(=O)Nc3sc4c(c3C#N)CCCC4)o2)cc1`, the result was inactive. Consider `CN1CCN(c2nc(Nc3ccc(F)cc3)nc(Nc3ccc(F)cc3)n2)CC1`, for which the call was inactive. `N#Cc1cc(-c2ccc(Cl)cc2)cnc1Sc1ccc(F)cc1`: the molecule was classed as inactive. Turning to `O=c1c(-c2ccccc2)c1-c1ccccc1`, the molecule was called inactive. Take `Cn1cnc([N+](=O)[O-])c1Oc1cccc2ccccc12`: the molecule was called inactive. As to `COc1ccc(N2CCN(c3oc(-c4ccc(OC)c(OC)c4)nc3C#N)CC2)cc1`, the result was inactive.

Take `COc1ccccc1CN1CCC(CNS(=O)(=O)c2cc(-c3onc(C)c3C)ccc2OC)CC1`: the outcome was inactive. On to `Cn1c(N/N=C/c2c[nH]c3ccccc23)nc2ccccc21`, for which the molecule was called inactive. To `FC(F)(F)c1nnc(-c2ccccc2)nc1Sc1ccc(Cl)cc1` belongs “inactive”; to `O=C(CSc1nc2ccccc2c(=O)n1-c1ccc(F)cc1F)Nc1ccc(N2CCOCC2)cc1`, “inactive”; to `CCN(CC)CCCNC(=O)c1[nH]c2ccccc2c1Sc1ccc(Cl)cc1`, “inactive”. Consider `CCN(CC)CCOC(=O)c1ccc(NC(=O)CCCN2C(=O)S/C(=C/c3ccc(OC)cc3)C2=S)cc1`, for which the molecule was called inactive. Consider `O=[N+]([O-])c1ccc(Cl)c(/C=N/n2c(C3CCCCC3)n[nH]c2=S)c1`, for which the call was inactive. Turning to `Cc1ccc2nc(N(CCCN(C)C)C(=O)CCc3ccccc3)sc2c1`, the call was inactive. To `N#Cc1ccc(-c2ccc(F)cc2)nc1Oc1ccc(Cl)c(Cl)c1` belongs “inactive”; to `Cc1ccc(NC(=S)N(CCCN2CCCC2)Cc2cccn2Cc2ccc(Cl)cc2)cc1C`, “inactive”.
